Measurements reported in the supplement of paper PMC13380429.

Experiments:
[1] = tested on: Vero E6 infected with SARS-CoV-2; assay: morphology score (similarity to uninfected cells); higher = more like uninfected cells; details: 24 h
[2] = tested on: Vero E6 infected with SARS-CoV-2; assay: SARS-CoV-2 infection rate relative to infected DMSO; higher = more infection, active = 60 or less; details: 24 h

SMILES | morphology score [1] | SARS-CoV-2 infection rate [2]
C[C@H](N)C(=O)N[C@@H](CCC(N)=O)C(=O)O [dipeptamin] (10 µM) | 0.00346 | 102% (inactive)
COc1ccc(C(C)=O)c(O)c1 [paeonol] (10 µM) | 0.0505 | 100% (inactive)
Cc1cc(C)c(/C=C2\C(=O)Nc3ccccc32)[nH]1 [semaxanib] (10 µM) | 0.208 | 96% (inactive)
CN(C)c1ccccc1CN1CCCN(Cc2ccccc2N(C)C)C1c1ccncc1 (10 µM) | 0.576 | 42% (active)
S=C(NCc1ccc2c(c1)OCO2)N1CCN(c2ncnc3c2oc2ccccc23)CC1 [amuvatinib] (0.833333 µM) | 0.0595 | 92.5% (inactive)
O=S(=O)(O)CCS [mesna] (10 µM) | 0.157 | 109% (inactive)
O=C(NC1CCN(CCc2c[nH]c3ccccc23)CC1)c1ccccc1 [indoramin] (10 µM) | 0.105 | 102% (inactive)
Cc1cc(NCCO)nc(-c2ccc(Br)cc2)n1 (10 µM) | 0.269 | 101% (inactive)
Cc1[nH]c(/C=C2\C(=O)Nc3ccccc32)c(C)c1CCC(=O)O [orantinib] (10 µM) | 0.123 | 92.5% (inactive)
